Source: PubChem BioAssay (NCI)
The panel holds about 83,000 compounds, 20% with a hit somewhere; the sample as a whole holds those more often.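 Values shown are percent growth following 48 h exposure of cells in 96-well plates to a single concentration of compound; below 10 was considered active.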 Active and inactive are the calls of the source.

What was measured:
Assay in all cases: NCI-60 one-dose screen, 48 h (100 = growth as untreated, 0 = no growth, -100 = all killed)
Conditions in all cases: 10 µM unless noted
[1] = tested on: T-47D breast
[2] = tested on: BT-549 breast
[3] = tested on: MDA-MB-435 melanoma
[4] = tested on: SW-620 colon
[5] = tested on: MCF7 breast
[6] = tested on: KM12 colon
[7] = tested on: HCT-116 colon
[8] = tested on: HCC-2998 colon

Measured: growth

Cc1cccnc1NC(=S)Nc1ncccc1C
inactive: [1] 99.7% | [2] 96.1% | [3] 83.9% | [4] 111% | [5] 82.9% | [6] 107%

O=C(c1ccc(Cl)cc1)N1CCN(c2ccnc3cc(Cl)ccc23)CC1
inactive: [1] 58% | [2] 106% | [3] 97.5% | [4] 104% | [7] 81.5% | [8] 108% | [6] 94.9%

CC(=O)OC[C@]12CCC(C)(C)C[C@H]1[C@@]1(O)[C@H](O)C[C@@H]3[C@@]4(C)CCCNC(C)(C)[C@@H]4CC[C@@]3(C)[C@]1(C)CC2
inactive: [1] 104% | [2] 111% | [3] 109% | [4] 109% | [7] 104% | [8] 109% | [6] 113%

COc1cc(/C=C\c2cc(/C=C\c3ccc(O)c(OC)c3)n(C(=O)COc3ccc(Cl)cc3Cl)n2)ccc1O
active: [2] 1.41% | [3] -12.1% | [7] 3.48% | [6] 9.93%
inactive: [1] 15% | [4] 16.7% | [8] 38.5%

O=C1Nc2ccc(Br)cc2/C1=N/c1n[nH]c(=S)s1
inactive: [1] 94.6% | [2] 121% | [3] 101% | [4] 97.1% | [7] 103% | [8] 97.5% | [6] 95.5%

N#Cc1nc(-c2ccccc2)oc1S(=O)(=O)N1CCOCC1
inactive: [1] 65.4% | [2] 86.6% | [3] 89.4% | [4] 56.6% | [7] 19.9% | [8] 104% | [6] 97.8%

CN1CCN(c2ccc(C(=O)Nc3cccc(C#Cc4cccc5[nH]nc(N)c45)c3)cc2C(F)(F)F)CC1
inactive: [2] 71.4%
active: [1] -48.3% | [3] -88.8% | [4] -73.5% | [7] -83.4% | [8] -75.1% | [6] -57%

O=C(N/N=C/c1ccc(F)cc1)c1ccc(C(F)(F)F)nc1Nc1cccc(C(F)(F)F)c1
active: [1] -3.3% | [2] 1.7% | [4] 5.48% | [6] -4.29%
inactive: [3] 24.8% | [7] 10.1%

C/C(=N/O)c1ccc(F)cc1
inactive: [1] 91.4% | [2] 88.2% | [3] 112% | [5] 54.3% | [7] 51.9% | [8] 130% | [6] 106%

COc1ccc(/C=C2\COc3ccc(O)cc3C2=O)c(OC)c1OC
inactive: [1] 64.7% | [2] 72.3% | [3] 24.9% | [5] 24.5% | [7] 70.8% | [8] 86.4% | [6] 44.3%

CN(CCOc1ccc(C#N)cc1)CCOc1ccc(C#N)cc1
inactive: [1] 79.9% | [2] 91.3% | [3] 86.3% | [5] 211% | [7] 66.2% | [6] 71.4%

CS(=O)(=O)C1=CN(CCO)C(=O)N2CCCN=C12
inactive: [1] 102% | [2] 102% | [3] 102% | [5] 104% | [7] 97% | [8] 98.6% | [6] 105%

O=C(CCCCC1CCSS1)Nc1ncnc2n[nH]c(-c3ccc(Oc4ccccc4)cc3)c12 (configuration not stated)
active: [3] -28.4%
inactive: [1] 73.7% | [2] 118% | [5] 43.2% | [7] 36.7% | [8] 103% | [6] 70.5%

O=C(Nc1cccnc1Nc1ccc(F)cc1)c1cn(Cc2cccc(Oc3ccccc3)c2)nn1
active: [3] -32.4%
inactive: [1] 65.4% | [2] 69.8% | [5] 40.1% | [7] 68.8% | [8] 84.8% | [6] 55.9%

COc1ccc(C(=O)Nc2cccc(C3CC(=O)c4c(cc(OC)c(OC)c4OC)O3)c2)cc1 (configuration not stated)
active: [1] 7.66% | [3] -47.3%
inactive: [2] 34.7% | [4] 27.3% | [8] 64.9% | [6] 13.8%

CCO/C=N/C1=C(C#N)C(c2ccc(OC)cc2)c2sc3c(F)cccc3c2O1 (configuration not stated)
inactive: [1] 35.4% | [2] 49.8% | [5] 12.9% | [7] 33.8% | [8] 70.8% | [6] 25.3%
active: [3] -42.8%

O=C1N[C@@H]2NC(=[N+]3CCOCC3)N[C@@H]2N1
inactive: [1] 101% | [2] 110% | [3] 105% | [5] 95.9% | [7] 104% | [8] 108% | [6] 107%

CN1CCN(C(=O)OCc2ccc3c(Cl)cc(Cl)c(O)c3n2)CC1
inactive: [1] 58.6% | [2] 87% | [3] 60.5% | [5] 43.6% | [7] 32.9% | [8] 74.4% | [6] 48.7%

CC(C)N1CN2C(=S)NC3C2N(C1)C(=S)N3C (configuration not stated)
inactive: [1] 92.4% | [2] 124% | [3] 104% | [5] 93% | [7] 105% | [8] 113% | [6] 94.4%

CCOC(=O)C1=NN(c2ccccc2)C(=O)/C1=C\N1C(=O)CC(=O)NC1=S
inactive: [1] 85.9% | [2] 101% | [5] 102% | [7] 101% | [8] 112% | [6] 99.4%
active: [3] -22.1%

Nc1ncnc2c1N=C(c1ccc3c(c1)OCO3)CC(c1ccc([N+](=O)[O-])cc1)N2 (configuration not stated)
inactive: [1] 72.4% | [2] 96.2% | [3] 79.8% | [5] 63.2% | [7] 66.6% | [6] 78.4%

COC(=O)c1c2c(c[n+]([O-])c1C)C(=O)C(NCc1ccccc1)=CC2=O
active: [1] -31.8% | [2] -88.7% | [3] -93.7% | [5] -58.3% | [7] 1.8% | [6] -0.692%

Cc1ccc(-c2nc(N3CCNCC3)c3oc(-c4ccccc4)nc3n2)cc1
active: [1] -57.8% | [3] -81% | [5] -74.6% | [7] -71% | [8] -61.1% | [6] -89.1%
inactive: [2] 85.1%

C=C1C(=O)O[C@H]2[C@H]1CC/C(COC(=O)N[C@H]1C[C@H](O[C@H]3C[C@](O)(C(=O)CO)Cc4c(O)c5c(c(O)c43)C(=O)c3c(OC)cccc3C5=O)O[C@@H](C)[C@H]1O)=C\CC[C@@]1(C)O[C@@H]21
active: [7] 7.69%
inactive: [1] 29.7% | [2] 22.7% | [3] 66% | [5] 12.1% | [8] 99.3% | [6] 90.1%

O=C(Cn1c(-c2ccc([N+](=O)[O-])cc2)nc2ccccc21)NNC(=O)c1cccnc1
inactive: [1] 71.2% | [2] 97% | [3] 86.2% | [5] 25.9% | [7] 82.1% | [8] 98.5% | [6] 87.2%

C=C(C)[C@@H]1CC[C@]2(C(=O)OC)CC[C@]3(C)[C@H](CC[C@@H]4[C@@]5(C)C/C(=C/NC(N)=S)C(=O)C(C)(C)[C@@H]5CC[C@]43C)[C@@H]12
inactive: [1] 60.9% | [2] 126% | [3] 93.7% | [5] 80.7% | [7] 74.4% | [8] 99.4% | [6] 82.6%

CC/C(=C(/c1ccc(Cl)cc1)c1ccc(OCCN2CCCC2)cc1)c1ccc(OC)cc1
inactive: [1] 43.7% | [2] 85.8% | [3] 73.5% | [5] 18.5% | [7] 65.9% | [8] 71.1% | [6] 56%

C[C@]12CC[C@@H]3c4ccc(O)c([N+](=O)[O-])c4CC[C@H]3[C@@H]1CCC2=O
inactive: [1] 115% | [2] 78.3% | [3] 95.4% | [5] 112% | [7] 105% | [8] 94.1% | [6] 91.1%

Cc1c(-n2nnc(-c3nc4ccccc4s3)c2N)c(=O)n(-c2ccccc2)n1C
inactive: [1] 94.6% | [2] 107% | [3] 114% | [5] 90.6% | [7] 103% | [8] 95.4% | [6] 106%

O=S(=O)(NCCNc1cc(-c2c(-c3cccc(O)c3)nc3sccn23)ccn1)c1ccc(C(F)(F)F)cc1
inactive: [2] 26.6% | [3] 10.7% | [5] 16.2% | [7] 26.6% | [8] 70.6% | [6] 26.7%
active: [1] -1.89%

COc1cc(-c2csc(NC(=O)c3cc(-n4cnc(C)c4)cc(C(F)(F)F)c3)n2)cc(OC)c1OC
inactive: [1] 23.5% | [2] 47.4% | [3] 74.8% | [5] 61.8% | [7] 40.4% | [8] 83.9% | [6] 56.4%

O=C(O)CCCN1C(=O)/C(=C/C(Cl)=C/c2ccccc2)SC1=S
active: [2] 7.71% | [3] -14.9% | [7] -54.2% | [8] 5.79%
inactive: [1] 45.3% | [5] 14.2% | [6] 13.6%

CO[C@H]1/C=C(/C)CCC[C@H](C)[C@H](O)[C@@H](C)C(=O)C(C)(C)[C@@H](O)CC(=O)O[C@@H]1/C(C)=C/c1csc(C)n1
active: [3] -34.8% | [7] 9.39% | [6] 5.07%
inactive: [1] 42.3% | [2] 32.3% | [5] 20.4%

CCCCCCCCCCCCCCCCCCOc1ccccc1CC(=O)OCC[N+]1(C)CCCC1
inactive: [1] 62% | [2] 67% | [3] 23.4% | [5] 32.3% | [7] 29.2% | [6] 13.3%
active: [8] 3.99%

Cc1ccc(C(C(N)=O)C(C(N)=O)c2ccccc2)cc1 (configuration not stated)
inactive: [1] 112% | [2] 113% | [3] 109% | [5] 112% | [8] 112% | [6] 105%
